In PubChem BioAssay (NCATS):
Records with an inconclusive call do not appear. The source made the active and inactive calls. The call rests on the fitted dose curve; in most records, active means well fitted inhibition curve with a large enough effect; inconclusive means small, poorly fitted or top-dose-only effect; inactive means flat fitted curve, though single readings scatter.

What was measured:
Experiment in all cases: qHTS profiling for inhibitors of Plasmodium falciparum proliferation (AID 504749); further: nearly all actives have a fitted effect of over 60% in size
Conditions in all cases: P. falciparum in erythrocytes, SYBR Green DNA, 72 h
[1] = test system: P94_40
Procedure, shortened: (§1)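 Fluorescence of SYBR Green-bound parasite DNA, read at 485/535 nm, served as the growth measure. Infected erythrocytes were cultured with compound 72 h; artemisinin (0.29 uM) and DMSO wells defined the normalization range.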

[2] = test system: PAD
Procedure, shortened: as §1

[3] = test system: PC15
Procedure, shortened: as §1

[4] = test system: PC26
Procedure, shortened: as §1

[5] = test system: PC49
Procedure, shortened: as §1

[6] = test system: SC27B
Procedure, shortened: as §1

[7] = test system: TAB109
Procedure, shortened: as §1

[8] = test system: TAB113
Procedure, shortened: as §1

[9] = test system: TAB165
Procedure, shortened: as §1

[10] = test system: W2
Procedure, shortened: as §1

Measured: Potency
Potency means the concentration at half of the fitted maximal effect.

CC(=O)O[C@H]1C(=O)[C@@]2(C)[C@H]([C@H](OC(=O)c3ccccc3)[C@]3(O)C[C@H](OC(=O)[C@H](O)[C@@H](NC(=O)c4ccccc4)c4ccccc4)C(C)=C1C3(C)C)[C@]1(OC(C)=O)CO[C@@H]1C[C@@H]2O
active: [1] 355 nM | [2] 708 nM | [3] 1410 nM | [4] 536 nM | [5] 2000 nM | [6] 1260 nM | [7] 355 nM | [8] 1260 nM | [9] 282 nM | [10] 169 nM

CC[C@]1(O)CC2CN(CCc3c([nH]c4ccccc34)[C@@](C(=O)OC)(c3cc4c(cc3OC)N(C)[C@H]3[C@@](O)(C(=O)OC)[C@H](OC(C)=O)[C@]5(CC)C=CCN6CC[C@]43[C@@H]65)C2)C1 (some centres undefined)
active: [1] 1000 nM | [2] 4470 nM | [3] 5010 nM | [4] 1690 nM | [6] 3550 nM | [7] 1000 nM | [8] 3980 nM | [9] 2000 nM | [10] 478 nM
